Only a selection was taken, and hits are over-represented in it overall.
Tgondii IFNg: T. gondii growth inhibition with IFN-gamma, primary screen, cell-based; activity change, negative = inhibition, % (test concentration not listed); AID 1259416, 2018; Toxoplasma gondii growth in IFN-gamma-treated host cells; active compounds read low; actives 3.8% (n = 69,000); in the data active = activity change below about -70%, passing the limit was not always enough;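 note: host cells are HeLa cells infected with Toxoplasma gondii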
* = called active by the depositor; i = inactive; ! = not active in a repeat.

SMILES	Tgondii IFNg
O=C(C1CC2(CCNCC2)CN1)N(CCN1CCOCC1)Cc1ccco1 (configuration not stated)	131
Cc1cc(C(=O)Nc2ccc3c(c2)C(=O)N(C)[C@H]2CC[C@H](CC(=O)NCc4ccc(-c5ccccc5)cc4)O[C@H]2CO3)no1	-62
Cc1ccc2nc(-c3ccc(-c4ccccc4)s3)cn2c1	80
C=CCN1CCCC12CCCN(C(=O)C1CCCO1)C2 (configuration not stated)	7
CC(C)COc1ccc(-c2noc(-c3c(O)c4cc(Cl)ccc4[nH]c3=O)n2)cc1	18
O=C(CCN1CCCCC1)N[C@H]1CC[C@@H](CCn2cc(-c3cccc(F)c3)nn2)O[C@H]1CO	-4
Cn1c(CC2CCNCC2)nnc1SCc1cc(F)ccc1Cl	3
CC(C)CN(Cc1ccco1)C(=O)CN1CCCN(C)CC1	-49
COCC(=O)N1CCC2(CCOCC2NS(C)(=O)=O)CC1 (configuration not stated)	-1
COc1cc(N2Cc3cnn(CCO)c3C2)ncn1	7
COC(=O)c1ccccc1-c1ccccc1C(=O)OC	-59
COc1ccccc1CC(=O)Nc1ccc(-c2nc(Cn3nc(C)cc3C)c(C)o2)cc1	-80*
CC1CCN(S(=O)(=O)c2ccc3c(ccc(=O)n3CC(=O)NCCC3=CCCCC3)c2)CC1	-77*
Nc1nccc2c1ncn2[C@@H]1C=C(CO)[C@@H](O)[C@H]1O	-78*
CCOc1ccc(CCNC(=O)c2nc(N3CCC(C)CC3)c3ccccc3n2)cc1OCC	-98*
COc1ccccc1CN1C(=O)C2CC(=O)OC23C1C(=O)N(C1CCCCCC1)C3CC(C)=O (configuration not stated)	-4
Cc1ccccc1-c1ccc(C2[C@@H]3CN(S(=O)(=O)Cc4ccccc4)C[C@H]2N3)cc1 (some centres not stated)	-77*
COc1ccc(C(=O)NCCc2sc(-c3ccc(Cl)cc3)nc2C)cc1	-76*
O=C(O)CSC1CCS(=O)(=O)C1 (configuration not stated)	-45
CC1CCN(c2ncnc3c2cnn3CC(=O)NCc2ccc(Br)cc2)CC1	-94*
Cc1ccc(C(=O)N2CCCc3c(c(=O)n(C)n3C)C2)o1	-3
CC1CCN(S(=O)(=O)c2ccc3c(c2)CCC(=O)N3CC(=O)Nc2ccccn2)CC1	10
Cc1ccc(S(=O)(=O)Nc2ccc3c(c2)C(=O)N([C@@H](C)CO)C[C@@H](C)[C@H](CN(C)S(=O)(=O)c2cccs2)OCCCC[C@H](C)O3)cc1	-59
Cc1ccc(OCCN(C)C)c(NC(=O)c2noc3c2CC(C(C)(C)C)CC3)c1 (configuration not stated)	-74*
COc1cc(C(=O)NCc2ccc(-c3nn(C)cc3-c3ccncc3)cc2)nc(OC)n1	-102*
SMILES	Tgondii IFNg
OCC1(Cc2ccc(F)cc2F)CCCN(c2ncnc3[nH]ccc23)C1 (configuration not stated)	-11
Cc1ccc(N2CC3(CCN(S(=O)(=O)C4CC4)C3)CC2=O)cc1 (configuration not stated)	55
Cc1ccc(NC(=O)N2CCN(Cc3nc(-c4ccccc4C)oc3C)CC2)cc1	-1
CN1C(=O)c2cc(NC(=O)c3ccc4c(c3)OCO4)ccc2OC[C@H]2O[C@@H](CC(=O)O)CC[C@@H]21	7
O=C(NCCc1csc(-c2ccc(F)cc2)n1)c1cc2ccccc2oc1=O	27
CCOc1ccc2nc(N3CCCN(C4CCSCC4)CC3)nc(C)c2c1	14
COc1ccc(NC(=O)c2ccc(-n3c(C)ccc3C)cc2)c(OC)c1	14
CCOc1ccccc1-c1nc(CN(c2ccccc2)S(=O)(=O)c2cccs2)c(C)o1	-19
O=C(Nc1ccc(Sc2cccs2)cc1)c1ccc(Cl)cc1	-62
O=C(c1ccc(Nc2nccc(-c3cc4ccccc4s3)n2)cc1)N1CCC(N2CCCC2)CC1	-71*
O=C(NCCc1ccccc1)N1CCC2(CC1)Nc1cc(F)ccc1-n1cccc12	i
O=C(c1ccncc1)N1CCc2c([nH]c3ccccc23)C1c1ccc(Cl)cc1 (configuration not stated)	-88*
COc1cccc(-c2nccc(C3CCCN3C(=O)c3ccc4ncccc4c3)n2)c1 (configuration not stated)	28
COc1ccccc1OCc1cc(C(=O)N2CCc3nnc(C)n3CC2)n[nH]1	1
CCN1C(=O)CCC12CCC(NC(=O)c1cscn1)CC2 (configuration not stated)	4
COc1ccc(CNC(=O)c2nc(Nc3ccc(C)cc3)c3ccccc3n2)cc1	-29
COc1ccc(C)cc1NC(=O)Cn1ncc2c(N3CCOCC3)ncnc21	-44
O=C(Nc1nc(C23CC4CC(CC(C4)C2)C3)cs1)c1ccccc1	-107*
CCOC(=O)c1sc2sc(C(=O)OCC)c(-c3ccco3)c2c1N	-35
O=C(c1ccn[nH]1)N1CCC2(CC(=O)N(c3ccccc3)C2)C1 (configuration not stated)	-11
C[C@@H]1CN([C@@H](C)CO)C(=O)c2ccccc2-c2ccccc2CO[C@@H]1CN(C)C(=O)Nc1ccc(-c2ccccc2)cc1	-60
C[C@H](CO)N1C[C@H](C)[C@H](CN(C)Cc2ccccc2C(=O)O)Oc2cc(-c3ccc(F)cc3)ccc2S1(=O)=O	65
Cc1nc(CCNC(=O)c2cnn(Cc3ccccc3)c2)nc2c1CCC2	-51
COc1ccc(-c2cc3c(C)nc(N)nc3n(C3CCC(OCCO)CC3)c2=O)cn1 (configuration not stated)	-83*
Cc1nc(-c2ccc(CNC(=O)c3cc(CC(C)C)nn3C)cc2)no1	-78*
SMILES	Tgondii IFNg
Cc1ccc2c(c1)c1nc3ccccc3nc1n2C	-63
O=C(c1cnc2ccccc2c1)N1CCC2(CC(=O)N(c3ccc(F)cc3)C2)C1 (configuration not stated)	-31
COCC1(C(=O)N2CC(c3ccncc3)C2)CCC1	11
CCN1c2cc(C)ccc2-n2cccc2C12CCN(C(=O)NCc1ccc(F)cc1)CC2	-114*
CCOc1ccccc1NC(=O)N1CCC2(CC1)NC(=O)c1cc(F)ccc1N2C	5
COc1ccc(-c2nc(NCCCN3CCN(C)CC3)c3ccccc3n2)cc1	-51
COc1cc2c(c(OC)c1OC)-c1ccc(OC)c(=O)cc1C(NC(C)=O)CC2 (configuration not stated)	-79*
CN(C)C(=O)c1cc(-c2cnc(Nc3ccccc3)nc2)cn1C	210
Cc1ccc2c(c1)CN(S(C)(=O)=O)CC1(CCN(Cc3ccccc3)CC1)O2	-5
CCC(C)[C@H]1O[C@]2(C=C[C@@H]1C)C[C@@H]1C[C@@H](C/C=C(\C)[C@@H](OC3C[C@H](OC)C(O[C@H]4C[C@H](OC)[C@@H](NC(C)=O)[C@H](C)O4)[C@H](C)O3)[C@@H](C)/C=C/C=C3\CO[C@@H]4[C@H](O)C(C)=C[C@@H](C(=O)O1)[C@]34O)O2 (some centres not stated)	13
O=C(NC1CCC(n2cnnc2)CC1)c1ccccc1Oc1ccccc1 (configuration not stated)	-6
O=C1CCCN1c1ccc(CN(CCCn2ccnc2)Cc2cccc(F)c2)cc1	23
COc1ccc(Cl)cc1C(=O)NCCc1sc(-c2cccc(F)c2)nc1C	4
COc1ccccc1C(=O)Nc1ccc(-c2nc(Cn3cc(C)cn3)c(C)o2)cc1	15
Cc1[nH]cnc1-c1nccn1C(C)c1cnn(C)c1 (configuration not stated)	7
COc1cccc(S(=O)(=O)N2CCCCN3[C@@H](CO)[C@@H](c4ccc(C#CCC(C)C)cc4)[C@@H]3C2)c1	-64
CCCCOc1ccc(NC(=O)CN2CCN(CC)CC2)cc1	-38
COc1c/c(=C2\C=c3ccccc3=N2)[nH]/c1=C\c1[nH]c(C)cc1C	-85*
COc1cc(OC)cc(-c2nnc(SCc3nc4ccccc4c(=O)[nH]3)o2)c1	-27
O=C(CCN1CCCO1)N1CCOc2c(O)cc(-c3cccnc3)cc2C1	5
Cc1ccsc1C(=O)N1CCC(N2CCCC2)CC1C(=O)O (configuration not stated)	9
O=S(=O)(Nc1ccc(C2=NCCO2)cc1)c1ccc(Cl)cc1	-18
CC(C)(C(N)=O)c1ccc(-c2cc(N)nc3[nH]ccc23)cc1	19
COc1ccc(-c2nc3c(s2)CN(S(=O)(=O)c2cccs2)CC3)cc1	-94*

Compound activity from PubChem.
